These results are taken from publication PMC7862700, “An all-to-all approach to the identification of sequence-specific readers for epigenetic DNA modifications on cytosine”.

Common to all, as to assay: DAPPL (digital affinity profiling via proximity ligation, sequencing); 10 mM Tris-HCl pH 7.5, 50 mM NaCl, 1 mM DTT, 4% glycerol, room temperature, 30 min; GST-TFs on glutathione beads, 16-mer random dsDNA library, 0.1% formaldehyde crosslink after washing; high values mean tight binding
For one assay, the target named is T1, FLI1 (Homo sapiens, UniProt Q01543 1-452).
T1 sequence: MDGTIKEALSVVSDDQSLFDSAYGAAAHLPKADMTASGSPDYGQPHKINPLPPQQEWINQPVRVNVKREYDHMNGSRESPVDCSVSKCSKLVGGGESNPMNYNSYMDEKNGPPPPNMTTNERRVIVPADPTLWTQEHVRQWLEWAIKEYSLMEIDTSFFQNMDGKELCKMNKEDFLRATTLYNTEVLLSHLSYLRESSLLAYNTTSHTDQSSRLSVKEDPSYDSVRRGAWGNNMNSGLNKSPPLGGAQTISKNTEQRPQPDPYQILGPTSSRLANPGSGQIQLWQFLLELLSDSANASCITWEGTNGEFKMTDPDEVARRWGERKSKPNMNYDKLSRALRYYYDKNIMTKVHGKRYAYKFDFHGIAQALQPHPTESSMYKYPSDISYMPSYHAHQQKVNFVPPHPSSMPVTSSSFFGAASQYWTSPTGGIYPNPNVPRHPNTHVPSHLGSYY
As to conditions: protein: recombinant; tags: N-terminal GST; dsDNA, one strand shown. The essentials:
(§1)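 Binding signal is given per hexamer as its read frequency for a factor divided by its frequency in the tag-only sample. GST-fused human transcription factors were expressed in yeast, captured on glutathione beads, barcoded with DNA and pooled with that sample, then incubated with 200 nmole of a 16-mer random double-stranded DNA library in Tris/NaCl/DTT/glycerol buffer for 30 min at room temperature. The pools were then washed, crosslinked, proximity-ligated, amplified by PCR and sequenced on an Illumina NextSeq500.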

The target of a further assay is T2, ELK1 (Homo sapiens, UniProt P19419 1-428).
T2 sequence: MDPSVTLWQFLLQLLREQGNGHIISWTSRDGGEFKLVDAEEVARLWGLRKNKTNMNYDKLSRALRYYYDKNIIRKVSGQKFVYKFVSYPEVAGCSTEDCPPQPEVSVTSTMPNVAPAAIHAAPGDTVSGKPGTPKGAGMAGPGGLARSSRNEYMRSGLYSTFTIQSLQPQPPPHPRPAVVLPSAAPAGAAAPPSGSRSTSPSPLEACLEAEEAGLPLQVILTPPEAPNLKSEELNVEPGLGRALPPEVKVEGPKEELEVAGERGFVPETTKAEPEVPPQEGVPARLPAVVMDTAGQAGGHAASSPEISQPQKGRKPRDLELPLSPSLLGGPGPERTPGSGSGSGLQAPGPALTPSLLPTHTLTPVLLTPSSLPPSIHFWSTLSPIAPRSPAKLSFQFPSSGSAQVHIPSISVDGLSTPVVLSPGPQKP
As to conditions: protein: recombinant; tags: N-terminal GST; dsDNA, one strand shown. In short, it runs like this:
as §1

Another assay concerns the target T3, GABPA (Homo sapiens, UniProt Q06546 1-454).
T3 sequence: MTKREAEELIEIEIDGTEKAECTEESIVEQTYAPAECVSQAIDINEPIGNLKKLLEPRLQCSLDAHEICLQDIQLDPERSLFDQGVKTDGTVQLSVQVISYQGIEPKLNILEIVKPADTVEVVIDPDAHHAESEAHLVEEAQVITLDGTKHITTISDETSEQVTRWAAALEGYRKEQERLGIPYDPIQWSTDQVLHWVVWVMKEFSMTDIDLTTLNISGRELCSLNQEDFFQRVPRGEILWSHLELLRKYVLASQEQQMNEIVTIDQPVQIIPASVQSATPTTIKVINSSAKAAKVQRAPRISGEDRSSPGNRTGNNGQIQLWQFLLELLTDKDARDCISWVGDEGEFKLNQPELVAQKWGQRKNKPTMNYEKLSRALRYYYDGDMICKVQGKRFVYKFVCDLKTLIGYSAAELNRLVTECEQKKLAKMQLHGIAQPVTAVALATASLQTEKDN
As to conditions: protein: recombinant; tags: N-terminal GST; dsDNA, one strand shown. The essentials: as §1

In another assay the target is T4, ERG (Homo sapiens, UniProt P11308 1-479).
T4 sequence: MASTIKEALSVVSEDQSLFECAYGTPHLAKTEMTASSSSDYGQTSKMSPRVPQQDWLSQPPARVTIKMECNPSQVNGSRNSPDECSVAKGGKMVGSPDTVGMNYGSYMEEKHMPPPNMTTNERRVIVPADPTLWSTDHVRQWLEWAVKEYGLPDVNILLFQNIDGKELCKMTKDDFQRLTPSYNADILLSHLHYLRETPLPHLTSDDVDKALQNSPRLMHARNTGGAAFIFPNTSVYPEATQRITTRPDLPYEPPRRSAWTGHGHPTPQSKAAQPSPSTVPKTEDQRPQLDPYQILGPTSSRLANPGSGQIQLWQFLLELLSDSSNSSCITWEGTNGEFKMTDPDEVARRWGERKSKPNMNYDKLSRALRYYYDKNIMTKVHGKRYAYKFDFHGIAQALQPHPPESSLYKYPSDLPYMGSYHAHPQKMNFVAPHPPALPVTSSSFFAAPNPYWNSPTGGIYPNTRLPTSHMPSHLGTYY
As to conditions: protein: recombinant; tags: N-terminal GST; dsDNA, one strand shown. The essentials: as §1

The target of a further assay is ELF1 (Homo sapiens, UniProt P32519 1-619). The following applies: protein: recombinant; tags: N-terminal GST; dsDNA, one strand shown. The essentials:
as §1

In the next assay the target is T5, EHF (Homo sapiens, UniProt Q9NZC4 1-300).
T5 sequence: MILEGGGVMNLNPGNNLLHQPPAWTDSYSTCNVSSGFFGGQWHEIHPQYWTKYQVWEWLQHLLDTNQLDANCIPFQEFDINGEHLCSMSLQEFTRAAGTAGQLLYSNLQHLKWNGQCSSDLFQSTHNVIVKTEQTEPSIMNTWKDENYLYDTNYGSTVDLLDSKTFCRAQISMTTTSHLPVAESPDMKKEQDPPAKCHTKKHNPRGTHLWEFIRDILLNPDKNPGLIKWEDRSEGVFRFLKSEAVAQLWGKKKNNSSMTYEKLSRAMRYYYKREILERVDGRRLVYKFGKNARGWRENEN
As to conditions: protein: recombinant; tags: N-terminal GST; dsDNA, one strand shown. In short, it runs like this:
as §1

A further assay addresses SPI1 (Homo sapiens, UniProt P17947 1-270). As to conditions: protein: recombinant; tags: N-terminal GST; dsDNA, one strand shown. In short, it runs like this:
as §1

The target in another assay is SPIB (Homo sapiens, UniProt Q01892 1-262). The following applies: protein: recombinant; tags: N-terminal GST; dsDNA, one strand shown. In short, it runs like this: as §1
SPIB, sequence (Q01892 whole entry): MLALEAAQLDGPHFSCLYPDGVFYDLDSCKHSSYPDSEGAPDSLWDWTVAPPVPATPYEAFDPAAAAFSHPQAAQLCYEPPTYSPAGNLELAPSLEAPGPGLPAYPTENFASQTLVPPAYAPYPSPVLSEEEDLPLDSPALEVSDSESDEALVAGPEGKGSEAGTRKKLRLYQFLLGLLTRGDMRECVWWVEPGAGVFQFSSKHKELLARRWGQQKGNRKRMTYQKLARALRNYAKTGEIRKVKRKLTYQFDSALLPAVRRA
The target in a further assay is T6, ELK3 (Homo sapiens, UniProt P41970 1-407).
T6 sequence: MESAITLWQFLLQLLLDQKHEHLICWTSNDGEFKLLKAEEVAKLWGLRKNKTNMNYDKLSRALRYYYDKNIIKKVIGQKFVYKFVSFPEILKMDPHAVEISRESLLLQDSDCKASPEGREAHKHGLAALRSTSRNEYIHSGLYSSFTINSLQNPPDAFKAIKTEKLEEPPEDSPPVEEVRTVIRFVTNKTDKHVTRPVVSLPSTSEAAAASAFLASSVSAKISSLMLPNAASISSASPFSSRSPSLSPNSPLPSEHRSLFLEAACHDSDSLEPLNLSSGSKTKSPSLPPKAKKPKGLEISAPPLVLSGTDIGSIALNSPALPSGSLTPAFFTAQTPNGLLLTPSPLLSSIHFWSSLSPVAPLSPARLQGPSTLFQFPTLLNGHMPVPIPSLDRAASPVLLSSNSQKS
As to conditions: protein: recombinant; tags: N-terminal GST; dsDNA, one strand shown. In short, it runs like this: as §1

The target of a further assay is T7, FEV (Homo sapiens, UniProt Q99581 1-238).
T7 sequence: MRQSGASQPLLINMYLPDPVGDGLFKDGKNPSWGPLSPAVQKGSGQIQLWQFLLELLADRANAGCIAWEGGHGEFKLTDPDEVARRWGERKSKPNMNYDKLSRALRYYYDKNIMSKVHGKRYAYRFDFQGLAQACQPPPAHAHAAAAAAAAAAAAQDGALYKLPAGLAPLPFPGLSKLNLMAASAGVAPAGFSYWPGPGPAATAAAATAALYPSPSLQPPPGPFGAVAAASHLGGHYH
As to conditions: protein: recombinant; tags: N-terminal GST; dsDNA, one strand shown. In short, it runs like this:
as §1

Another assay deals with ETV5 (Homo sapiens, UniProt P41161 1-510). As to conditions: protein: recombinant; tags: N-terminal GST; dsDNA, one strand shown. The essentials: as §1
ETV5, sequence (P41161 whole entry): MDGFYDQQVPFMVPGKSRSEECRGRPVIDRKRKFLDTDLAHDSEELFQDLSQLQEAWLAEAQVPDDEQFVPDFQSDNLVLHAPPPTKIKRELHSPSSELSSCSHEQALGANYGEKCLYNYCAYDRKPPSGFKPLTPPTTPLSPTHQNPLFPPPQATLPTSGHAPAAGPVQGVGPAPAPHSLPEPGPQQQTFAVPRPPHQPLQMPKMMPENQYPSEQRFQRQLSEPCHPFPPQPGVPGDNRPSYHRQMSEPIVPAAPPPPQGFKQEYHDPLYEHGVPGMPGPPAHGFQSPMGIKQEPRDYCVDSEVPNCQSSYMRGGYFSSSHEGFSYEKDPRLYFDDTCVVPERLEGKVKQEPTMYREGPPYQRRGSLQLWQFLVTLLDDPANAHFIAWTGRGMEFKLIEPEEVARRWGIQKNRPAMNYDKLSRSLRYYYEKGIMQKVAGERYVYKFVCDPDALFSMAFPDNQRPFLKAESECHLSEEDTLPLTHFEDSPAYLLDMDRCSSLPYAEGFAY
For the next assay, the target named is HSF1 (Homo sapiens, UniProt Q00613 1-529). The following applies: protein: recombinant; tags: N-terminal GST; chain copies: 3; dsDNA, one strand shown. In short, it runs like this: as §1
HSF1, sequence (Q00613 whole entry): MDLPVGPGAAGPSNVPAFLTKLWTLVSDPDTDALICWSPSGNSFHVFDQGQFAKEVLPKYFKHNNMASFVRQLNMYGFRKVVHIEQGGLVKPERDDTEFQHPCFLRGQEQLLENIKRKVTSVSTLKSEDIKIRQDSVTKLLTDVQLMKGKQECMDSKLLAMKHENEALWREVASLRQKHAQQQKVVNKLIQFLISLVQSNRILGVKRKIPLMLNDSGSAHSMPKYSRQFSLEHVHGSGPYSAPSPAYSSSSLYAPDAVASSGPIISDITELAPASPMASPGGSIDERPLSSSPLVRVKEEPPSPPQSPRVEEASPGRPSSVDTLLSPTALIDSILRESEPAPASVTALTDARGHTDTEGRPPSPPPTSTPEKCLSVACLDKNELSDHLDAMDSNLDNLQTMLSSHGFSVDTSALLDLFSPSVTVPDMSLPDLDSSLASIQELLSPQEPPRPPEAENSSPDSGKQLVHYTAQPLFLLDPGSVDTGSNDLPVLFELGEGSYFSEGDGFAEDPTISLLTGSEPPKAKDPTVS
In a further assay the target is T8, SPIC (Homo sapiens, UniProt Q8N5J4 1-248).
T8 sequence: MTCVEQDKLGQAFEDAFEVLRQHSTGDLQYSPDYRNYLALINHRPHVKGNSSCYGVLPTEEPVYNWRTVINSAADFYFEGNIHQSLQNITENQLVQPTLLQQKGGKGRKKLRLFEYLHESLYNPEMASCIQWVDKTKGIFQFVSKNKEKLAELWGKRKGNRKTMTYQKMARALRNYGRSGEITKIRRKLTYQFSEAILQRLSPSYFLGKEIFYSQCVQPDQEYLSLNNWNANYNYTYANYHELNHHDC
As to conditions: protein: recombinant; tags: N-terminal GST; dsDNA, one strand shown. In short, it runs like this: as §1

Another assay addresses ELF4 (Homo sapiens, UniProt Q99607 1-663). The following applies: protein: recombinant; tags: N-terminal GST; dsDNA, one strand shown. The essentials: as §1
Another assay has as its target T9, ELK4 (Homo sapiens, UniProt P28324-2 1-405).
T9 sequence: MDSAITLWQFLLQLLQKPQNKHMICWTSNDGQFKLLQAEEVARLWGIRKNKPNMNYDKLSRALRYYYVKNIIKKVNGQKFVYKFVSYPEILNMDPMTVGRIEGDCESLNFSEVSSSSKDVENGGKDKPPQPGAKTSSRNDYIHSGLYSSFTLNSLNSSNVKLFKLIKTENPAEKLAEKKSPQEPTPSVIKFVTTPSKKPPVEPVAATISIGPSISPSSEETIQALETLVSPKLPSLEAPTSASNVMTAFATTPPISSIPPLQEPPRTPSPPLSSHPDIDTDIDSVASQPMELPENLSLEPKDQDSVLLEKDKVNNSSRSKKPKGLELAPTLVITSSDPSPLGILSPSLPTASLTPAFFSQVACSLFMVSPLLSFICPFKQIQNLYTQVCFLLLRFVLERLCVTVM
The following applies: protein: recombinant; tags: N-terminal GST; dsDNA, one strand shown. In short, it runs like this:
as §1

A further assay deals with T10, ETV2 (Homo sapiens, UniProt O00321 1-342).
T10 sequence: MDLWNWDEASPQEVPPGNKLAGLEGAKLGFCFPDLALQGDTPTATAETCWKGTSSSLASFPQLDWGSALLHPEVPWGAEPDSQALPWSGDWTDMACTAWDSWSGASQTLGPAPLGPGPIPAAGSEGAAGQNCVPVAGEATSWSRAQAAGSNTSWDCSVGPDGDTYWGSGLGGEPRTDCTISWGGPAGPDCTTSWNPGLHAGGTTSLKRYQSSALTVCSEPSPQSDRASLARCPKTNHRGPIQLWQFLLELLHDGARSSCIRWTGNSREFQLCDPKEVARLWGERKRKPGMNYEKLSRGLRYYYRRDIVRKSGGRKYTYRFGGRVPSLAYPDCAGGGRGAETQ
As to conditions: protein: recombinant; tags: N-terminal GST; dsDNA, one strand shown. In short, it runs like this:
as §1

Another assay has as its target T11, ELF3 (Homo sapiens, UniProt P78545 1-371).
T11 sequence: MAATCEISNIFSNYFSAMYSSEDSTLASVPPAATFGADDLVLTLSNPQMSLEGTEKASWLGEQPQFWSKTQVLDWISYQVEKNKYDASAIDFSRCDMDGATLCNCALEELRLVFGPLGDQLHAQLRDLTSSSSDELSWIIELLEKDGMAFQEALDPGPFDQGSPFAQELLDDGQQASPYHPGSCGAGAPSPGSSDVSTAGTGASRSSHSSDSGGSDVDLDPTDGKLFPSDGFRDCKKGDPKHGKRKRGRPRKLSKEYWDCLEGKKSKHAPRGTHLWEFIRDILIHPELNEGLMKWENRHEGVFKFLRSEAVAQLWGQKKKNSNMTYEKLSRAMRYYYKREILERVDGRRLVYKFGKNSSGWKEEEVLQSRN
As to conditions: protein: recombinant; tags: N-terminal GST; dsDNA, one strand shown. The essentials: as §1

The target in another assay is CRX (Homo sapiens, UniProt O43186 1-299). As to conditions: protein: recombinant; tags: N-terminal GST; dsDNA, one strand shown. In short, it runs like this:
as §1

For another assay, the target named is ETV1 (Homo sapiens, UniProt P50549 1-477). The following applies: protein: recombinant; tags: N-terminal GST; dsDNA, one strand shown. In short, it runs like this:
as §1

ELF4, sequence (Q99607 whole entry): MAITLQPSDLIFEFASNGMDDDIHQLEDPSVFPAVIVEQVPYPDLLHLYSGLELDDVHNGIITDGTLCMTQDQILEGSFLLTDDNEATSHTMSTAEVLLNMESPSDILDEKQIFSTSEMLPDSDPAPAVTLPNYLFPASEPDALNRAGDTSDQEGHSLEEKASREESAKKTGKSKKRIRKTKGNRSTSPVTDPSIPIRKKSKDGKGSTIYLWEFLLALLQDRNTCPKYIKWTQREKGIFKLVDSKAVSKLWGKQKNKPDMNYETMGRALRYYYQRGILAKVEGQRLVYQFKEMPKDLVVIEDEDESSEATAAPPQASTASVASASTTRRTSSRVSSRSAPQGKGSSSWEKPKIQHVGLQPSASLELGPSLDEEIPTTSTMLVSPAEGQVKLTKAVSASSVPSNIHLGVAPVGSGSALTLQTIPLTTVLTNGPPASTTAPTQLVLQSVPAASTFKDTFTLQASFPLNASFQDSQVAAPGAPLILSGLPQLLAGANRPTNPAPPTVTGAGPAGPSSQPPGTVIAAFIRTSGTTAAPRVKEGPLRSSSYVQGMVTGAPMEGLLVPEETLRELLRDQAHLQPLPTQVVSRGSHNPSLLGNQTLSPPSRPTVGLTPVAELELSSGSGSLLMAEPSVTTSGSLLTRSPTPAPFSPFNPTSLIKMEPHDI
CRX, sequence (O43186 whole entry): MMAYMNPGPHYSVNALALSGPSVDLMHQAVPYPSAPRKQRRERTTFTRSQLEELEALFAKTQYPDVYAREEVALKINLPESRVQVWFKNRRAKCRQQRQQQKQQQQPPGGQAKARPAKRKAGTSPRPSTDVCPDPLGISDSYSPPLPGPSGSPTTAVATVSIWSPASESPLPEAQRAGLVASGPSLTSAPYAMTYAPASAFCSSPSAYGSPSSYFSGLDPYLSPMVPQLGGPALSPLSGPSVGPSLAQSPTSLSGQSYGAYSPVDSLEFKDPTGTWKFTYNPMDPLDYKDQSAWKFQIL
ELF1, sequence (P32519 whole entry): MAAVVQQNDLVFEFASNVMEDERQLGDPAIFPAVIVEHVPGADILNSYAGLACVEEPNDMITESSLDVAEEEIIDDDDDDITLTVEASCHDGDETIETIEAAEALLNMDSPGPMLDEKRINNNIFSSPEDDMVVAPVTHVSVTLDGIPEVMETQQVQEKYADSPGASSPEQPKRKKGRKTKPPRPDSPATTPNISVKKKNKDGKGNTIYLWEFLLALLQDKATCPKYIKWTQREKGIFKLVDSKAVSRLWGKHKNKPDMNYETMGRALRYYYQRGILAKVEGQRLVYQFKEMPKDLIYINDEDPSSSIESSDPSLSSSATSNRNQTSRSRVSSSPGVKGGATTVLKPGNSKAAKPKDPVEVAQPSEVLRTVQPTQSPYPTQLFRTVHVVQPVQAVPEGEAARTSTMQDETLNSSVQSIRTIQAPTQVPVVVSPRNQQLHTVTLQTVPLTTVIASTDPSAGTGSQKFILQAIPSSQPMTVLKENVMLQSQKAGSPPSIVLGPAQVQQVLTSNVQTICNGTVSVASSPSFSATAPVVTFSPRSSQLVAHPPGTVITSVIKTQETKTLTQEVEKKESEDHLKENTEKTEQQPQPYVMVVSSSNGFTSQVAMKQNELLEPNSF
ETV1, sequence (P50549 whole entry): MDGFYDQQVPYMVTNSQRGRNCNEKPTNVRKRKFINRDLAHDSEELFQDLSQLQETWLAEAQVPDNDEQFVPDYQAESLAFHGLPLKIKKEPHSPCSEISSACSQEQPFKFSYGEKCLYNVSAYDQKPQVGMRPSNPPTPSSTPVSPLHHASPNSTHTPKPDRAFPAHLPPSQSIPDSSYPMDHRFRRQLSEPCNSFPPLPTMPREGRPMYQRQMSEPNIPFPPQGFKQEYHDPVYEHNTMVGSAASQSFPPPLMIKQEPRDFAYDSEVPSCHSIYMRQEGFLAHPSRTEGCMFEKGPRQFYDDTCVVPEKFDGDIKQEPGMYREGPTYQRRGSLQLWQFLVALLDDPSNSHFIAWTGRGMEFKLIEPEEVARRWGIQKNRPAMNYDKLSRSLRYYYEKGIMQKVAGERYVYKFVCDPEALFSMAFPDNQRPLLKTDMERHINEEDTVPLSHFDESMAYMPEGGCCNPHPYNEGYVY

Consider AACTAT, for which the binding signal with FLI1 was 1.37 fold enrichment (6-mer frequency, TF over GST control); with ELK1 it was 1.36 fold enrichment (6-mer frequency, TF over GST control); with GABPA, 1.38 fold enrichment (6-mer frequency, TF over GST control); in the assay with ERG it was 1.36 fold enrichment (6-mer frequency, TF over GST control); with ELF1, 1.29 fold enrichment (6-mer frequency, TF over GST control); with EHF, 1.36 fold enrichment (6-mer frequency, TF over GST control). In addition, the binding signal is 1.33 fold enrichment (6-mer frequency, TF over GST control) with SPI1; 1.29 fold enrichment (6-mer frequency, TF over GST control) in the assay with SPIB; 1.36 fold enrichment (6-mer frequency, TF over GST control) with ELK3; 1.31 fold enrichment (6-mer frequency, TF over GST control) with FEV; 1.37 fold enrichment (6-mer frequency, TF over GST control) with ETV5; 1.33 fold enrichment (6-mer frequency, TF over GST control) in the assay with HSF1. The binding signal was 1.43 fold enrichment (6-mer frequency, TF over GST control) with SPIC; 1.36 fold enrichment (6-mer frequency, TF over GST control) in the assay with ELF4; 1.45 fold enrichment (6-mer frequency, TF over GST control) with ELK4; 1.49 fold enrichment (6-mer frequency, TF over GST control) in the assay with ETV2; 1.26 fold enrichment (6-mer frequency, TF over GST control) with ELF3; 1.26 fold enrichment (6-mer frequency, TF over GST control) in the assay with CRX. Further, the binding signal with ETV1 is 1.43 fold enrichment (6-mer frequency, TF over GST control).
